# Compound activity: PubChem, several laboratories
# IL1B NFkB inh: blocks IL-1B driven NFkB nuclear translocation in HUVEC cells. HUVEC IL-1B NFkB p65 nuclear translocation imaging. inhibition, % at 2 µM. hit rate 0.43% among 94,000. AID 796;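 active = inhibition above about 30% together with a positive call from visual inspection of the well image, limit read from the data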;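 also: nuclear over cytoplasmic p65 intensity ratio measured by imaging; 0% = IL-1B stimulated DMSO wells and 100% = unstimulated DMSO wells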
# IL1B NFkB pot: enhances IL-1B driven NFkB nuclear translocation. HUVEC IL-1B NFkB p65 nuclear translocation imaging. activation, % at 2 µM. hit rate 0.3% among 94,000. AID 819;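 active = activation above 40%, about the mean plus 3 SD, also judged a hit on visual image review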;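 also: percent activation is computed from the nuclear over cytoplasmic p65 intensity ratio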
# TNFa cytotox: HUVEC cytotoxicity counter-screen, TNF alpha stimulated; AID 848; cell count reduction, % at 2 µM; HUVEC TNFalpha-stimulated, Hoechst cell count, imaging; hit rate 0.17% among 93,000;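 active = cell count reduction exceeding the screen mean by over 5 SD, scaled to untreated wells per plate, cut at about 78% in these data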;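 also: cells counted after 24 h of TNF alpha exposure following the 1 h pretreatment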
# VCAM1 TNFa inh: reduces TNF alpha induced VCAM1 expression in HUVEC. HUVEC TNFa-induced VCAM-1 immunofluorescence, high-content imaging. inhibition, % at 2 µM. hit rate 0.48% among 95,000;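 active = inhibition above the batch mean plus 3 SD, with images confirmed as a hit by eye, cut at about 37% in these data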;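 also: 0% = TNF-stimulated DMSO wells and 100% = unstimulated control wells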
# Phagocytosis inh: inhibitors of macrophage phagocytosis; J774A.1 macrophage IgG-bead phagocytosis, imaging; inhibition, % at 5 µM; hit rate 0.07% among 110,000; AID 1029;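 active = inhibition above the mean of the plate negative controls plus 5 SD, cut at about 13% in these data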;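 also: phagocytic index as fraction of beads internalized from green versus red external bead signal; plate controls were DMSO negative control for no effect and cytochalasin-D positive control for full effect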
# IL1B cytotox: toxic to HUVEC cells under IL-1B stimulation; cell count reduction, % at 2 µM; HUVEC cell count loss, Hoechst imaging, IL-1B stimulated; hit rate 0.41% among 94,000;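 active = cell count reduction more than 3 SD above the screen-wide mean, cut at about 70% in these data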;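 also: normalized per plate to untreated control cells as the no-loss baseline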
# * marks the source's active call; other numbers are inactive results; u = inconclusive; x = no result given; [ ] = remark or other dose. Shown are actives, neighbours in structure and some others; about 1.2% of the full set was active somewhere.
SMILES,IL1B NFkB inh,IL1B NFkB pot,TNFa cytotox,VCAM1 TNFa inh,Phagocytosis inh,IL1B cytotox
O=C1CCCc2c1[nH]c1ccc(Cl)cc21,5,-5,39,76*,x,8
COc1ccccc1NC(=O)CSc1nnc(CNC(=O)COc2ccc(Cl)cc2)o1,-40,40*,-22,-12,-2,-26
Cc1c(S(=O)(=O)N2CCN(c3cccc(C(F)(F)F)c3)CC2)c(=O)n(C)c(=O)n1C,-4,4,5,10,-1,-17
C[n+]1ccc(/C=C/c2ccc(Br)cc2)cc1,-18,18,18,44*,x,-13
O=C1S/C(=C/c2ccccc2F)C(=O)N1CCN=C1NS(=O)(=O)c2ccccc21,x,x,x,x,-6,x
COc1cccc(C(=O)COc2cccc(NC(=O)c3cccc([N+](=O)[O-])c3)c2)c1,11,-11,66,49*,-6,-91
O=C(CCN1C(=O)C2C3C=CC(C3)C2C1=O)Nc1c(F)cccc1F (stereo not drawn),10,-10,94*,60,x,-21
O=C(Nc1cccc(C(=O)N2CCCCCC2)c1)c1ccco1,14,-14,10,-5,2,72*
CCCn1c(=O)c(C(=O)NCc2ccccn2)c(O)c2ccccc21,0,0,-1,8,-1,85*
Cc1cc(NC(=O)CC(C)(C)C)nc2c1c(=O)oc1ccccc12,24,-24,11,-9,x,-11
CC(=O)Nc1nc(C)c(C(C)=O)s1,-25,25,4,4,1,-19
O=C(Cn1nnc2c(cnn2-c2ccc(F)cc2)c1=O)c1ccccc1F,-1,1,x,-6,-1,92*
Cc1cccc(/C=C2\CS/C(=C\c3cccc(C)c3)C2=O)c1,54*,-54,-13,-7,0,-10
Cc1sc2ncn(CCn3cnc4sc(C)c(C)c4c3=O)c(=O)c2c1C,57*,-57,7,3,0,9
CCOC(=O)c1c(-n2cccc2)sc2c1CCCC2=O,x,x,x,x,-4,x
O=C(c1csc2ccccc12)N1CCN(c2ccc(Cl)c(Cl)c2)CC1,62*,-62,-3,-14,x,2
CCCC(=O)C1=C(O)C(C(=O)OC)C(C)(C)CC1=NC(C)C (stereo not drawn),-9,9,2,6,x,10
COc1cc2c(cc1NC(=O)c1cccc(S(=O)(=O)N(C)C)c1)oc1ccccc12,x,x,x,x,2,x
CCOC(=O)Nc1oc2ccccc2c(=O)c1C,36*,-36,-26,-13,x,-6
CCCNC(=S)Nc1ccc(Br)cc1,-8,8,-28,-3,-3,92*
C=CCC(NCc1ccco1)c1ccc(OC)c(OC)c1 (stereo not drawn),2,-2,-26,10,-1,4
Cc1cc(-n2c(C)cc(C(=O)CN3C(=O)NC4(CCCC4)C3=O)c2C)no1,-5,5,-26,-8,-1,39
Cc1ccc(C)c(SCc2noc(C(=O)NCC3CCCO3)c2C(=O)O)c1 (stereo not drawn),-3,3,-34,-10,x,2
O=C(CSc1nnc(Nc2ccccc2)s1)NN1C(=O)NC2(CCCCC2)C1=O,x,x,x,x,-3,x
O=C(CN(c1ccc(F)cc1)S(=O)(=O)c1ccc2c(c1)OCCO2)Nc1ccccc1,-4,4,-12,14,6,-12
SMILES,IL1B NFkB inh,IL1B NFkB pot,TNFa cytotox,VCAM1 TNFa inh,Phagocytosis inh,IL1B cytotox
COc1ccc(N2CCN(Cc3nc(N)nc(Nc4ccc(C)c(Cl)c4)n3)CC2)cc1,9,-9,16,13,-1,10
CCOc1ccc(N(C(C)C(=O)Nc2ccc(OC)cc2)S(C)(=O)=O)cc1 (stereo not drawn),0,0,-5,-18,0,10
O=C1[C@@H]2[C@@H]3C[C@@H]([C@H]4ON=C(c5ccc(Cl)cc5)[C@@H]34)[C@@H]2C(=O)N1C1CCCCC1,x,x,x,x,2,x
O=c1cc(C(Cl)(Cl)Cl)oc2c1ccc1ccccc12,4,-4,30,80*,0,38
C=CCSc1nnc2c(n1)OC=Nc1ccccc1-2,30*,-30,-16,-17,0,91*
C=CCc1cc(Cl)ccc1OCCN(C)C,-3,3,-4,-29,4,85*
O=C1CC(N2CCN(Cc3ccc4c(c3)OCO4)CC2)C(=O)N1Cc1ccc(N2CCCC2=O)cc1 (stereo not drawn),-2,2,92*,80*,x,9
O=C(OCC(=O)N1CCCC1)c1cncc(Br)c1,98*,-98,-8,-12,-1,88*
CSc1nc(N)nc(SCC(=O)CC(=O)OC(C)C)c1C#N,-29,29,5,-4,38*[artifact],18
CCCOc1ccc(C(=O)C(CN2CCOCC2)c2ccccc2)cc1 (stereo not drawn),-2,2,-13,50*,x,-3
COc1ccc(S(=O)(=O)NC(C)C(=O)Nc2ccccc2C(F)(F)F)cc1 (stereo not drawn),-17,17,18,8,1,0
CCOC(=O)c1c(NC(=O)c2ccccc2Cl)sc2c1CCc1ccccc1-2,x,x,x,x,-2,x
COc1cc(S(=O)(=O)Nc2cccc(C(=O)O)c2)c(OC)cc1Cl,49*,-49,-9,5,0,88*
COc1cc(OC)cc(-c2cc3nc(C)cc(N4CCN(C(=O)c5ccco5)CC4)n3n2)c1,-42,43*,-19,1,-1,2
CC(C)(C)c1ccc(S(=O)(=O)N2CCCCC2)cc1,x,x,x,x,-1,x
CCOC(=O)c1sc(NC(=O)CSc2n[nH]c(-c3ccccc3)n2)c(C#N)c1C,x,x,x,x,0,x
C=CCSc1nnc2c(n1)OC(c1ccco1)Nc1ccccc1-2 (stereo not drawn),x,x,x,x,-2,x
CCN(CC)S(=O)(=O)c1ccc(NC(=O)C(C)N(c2ccc(OC)cc2)S(C)(=O)=O)cc1 (stereo not drawn),-11,11,100*,u,-1,-77
COc1ccc(S(=O)(=O)N(CC(=O)NC2CC2)c2ccc(C)cc2)cc1OC,2,-2,2,6,-1,-18
CC(C)C(=O)Nc1nnc(CSCc2ccccc2F)s1,54*,-54,5,-7,-1,-6
O=C(O)c1cccc(NCc2ccncc2)c1,-2,2,-4,3,2,-12
CC1CCCN(c2nc3nonc3nc2N2CCCC(C)C2)C1 (stereo not drawn),-2,2,5,4,x,-3
COc1ccc(Cl)cc1NC(=O)C(C)N(C)Cc1ccc(C(F)(F)F)cc1 (stereo not drawn),x,x,x,x,-4,x
COc1ccc(N(C(=O)c2ccco2)C(C(=O)NC2CCCCC2)c2cccs2)cc1OC (stereo not drawn),-13,13,-38,9,x,18
COc1cccc(C(=O)Nc2cccc(C(C)=O)c2)c1,x,x,x,x,-3,x
CCCCC(=O)Nc1sc2c(c1C(=O)OCC)CCC(C=O)=C2Cl,88*,-88,30,9,0,60
O=C(OC1CCN(c2ncc(C(F)(F)F)cc2Cl)CC1)c1cccc(C(F)(F)F)c1,1,-1,9,-3,-2,54
CCN(CC)C(=O)COc1cc(C)cc2oc(=O)cc(-c3ccccc3)c12,33*,-33,12,19,x,5
